This is part of a sample that, as a whole, favours compounds with a hit. Of some 83,000 tested, about 20% had one in any assay.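 Interpretation: 100, growth as untreated; towards 0, rising growth inhibition; 0, no net growth; 0 to -100, cell death. Compounds scoring below 10 were considered active.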 Activity calls are given as the source filed them.

The test concerns OVCAR-3 ovarian. Description: NCI-60 one-dose screen, 48 h (100 = growth as untreated, 0 = no growth, -100 = all killed). Particulars: 10 µM unless noted. Here is the method: Growth inhibition of the OVCAR-3 human tumor cell line is measured as a screen for anti-cancer activity. Cells are grown in 96 well plates and exposed to the test compound for 48 hours. Compounds are tested at a single concentration, which is 10^-5 M for most compounds. The reported endpoint is percent growth (GI% or GIPRCNT), where numbers from 0 - 100% represent growth inhibition, and numbers from -100% - 0 represent cell death. For example, a value of 40 represents 60% growth inhibition. A value of 0 means no net growth occurred over the course of the experiment. A value of -40 indicates 40% of cells at the beginning of the experiment died by the end of the experiment. A value of -100 means all cells are dead at the end of the experiment.
NCI-60 Human Tumor Cell Lines Screen was performed using the standard one-dose NCI protocol, which is described in more detail at https://dtp.cancer.gov/discovery_development/nci-60/default.htm.
Compounds with GIPRCNT values below 10 were considered active. Activity score was based on GIPRCNT using the following formula: […]
Score is 0 for GIPRCNT values of 100 or above, 50 for GIPRCNT values of 0, and 100 for GIPRCNT values of -100.
With `COc1cccc(-c2nn(-c3ccccc3)cc2-c2ccnc(NCCCN)c2)c1`, the growth is 29.2% (inactive).
`COc1cc(OC)c2c(c1)c1nc3cc(C)c(C)cc3nc1n2CCN(C)C`: the growth is 109% (inactive).
Take `Cc1cc(N2CCOCC2)nc(N(CCCNc2ccnc3cc(Cl)ccc23)Cc2ccco2)n1`: the growth was 2.02% (active).
With `O=C1NC(=Nc2ccc(S(=O)(=O)Nc3nccs3)cc2)S/C1=C\c1coc2ccccc2c1=O`, the growth is 117% (inactive).
On to `COc1ccc(C(=O)/C=C/c2cc(-c3cc(OC)c(OC)c(OC)c3)n[nH]2)cc1OC`, for which the growth is -55.3% (active).
In the case of `CC(C)=CCC[C@](C)(O)[C@H]1CC[C@]2(C)[C@@H]1CC[C@@H]1[C@@]3(C)C/C(=C/c4cccc([N+](=O)[O-])c4)C(=O)C(C)(C)[C@@H]3CC[C@]12C` it was 89.7% (inactive); in that of `CCSc1sc(-c2ccc(C)cc2)nc1[P+](c1ccccc1)(c1ccccc1)c1ccccc1`, -12.7% (active).
To `OCC(CO)(CCl)CCl` belongs 105% (inactive); to `C/C(=C(/c1ccccc1)c1ccc(N2C(=O)c3cccc4c(NCc5ccccc5)ccc(c34)C2=O)cc1)c1ccccc1`, 110% (inactive).
As for `N#CCCCCCn1c2ccccc2c2c3[nH]c(=O)[nH]c(=O)c3c3c4ccccc4n(CCCCCC#N)c3c21`, the growth was 49.2% (inactive).
On to `COc1ccc(CCN2C(=O)C(C)(C)SC2=S)cc1OC`, for which the growth is 107% (inactive).
With `c1ccc(CN2C(c3ccccc3)=Nc3ccccc3C2c2c[nH]c3ccccc23)cc1` (stereo not given), the growth is 57.6% (inactive).
As for `N#Cc1cnc2cc(OC[C@@H](O)CO)c(NC(=O)C3CCCC3)cc2c1Nc1ccc(OCc2cccc(F)c2)c(Cl)c1`, the growth was -82% (active).
Take `O=C1NC(c2ccc(Cl)c(Cl)c2)=C/C1=C\c1ccccc1`: the growth was 50.8% (inactive).
Turning to `Cc1ccc(Nc2c(C(N)=O)cnc3ccc(S(=O)(=O)Nc4cc(C)on4)cc23)cc1`, the growth is 103% (inactive).
In the case of `O=P(O)(c1ccccc1)c1ccccc1I`, the growth was 108% (inactive).
To `O=C(CI)Nc1ccc(O)c2ccccc12` belongs -29.5% (active); to `Nc1ncnc2nc(Br)[nH]c12`, 106% (inactive).
For `CN1CCN(CC#CCn2c3c(c4ccccc42)C[C@]2(C)[C@H]4CC[C@@H]5[C@H]6[C@H]7OC(=O)[C@@]6(CCC7(C)C)CC[C@@]5(C)[C@]4(C)CC[C@H]2C3(C)C)CC1`, the growth was 80.2% (inactive).
In the case of `COc1ccc(NC(=S)N/N=C/c2ccccc2SSCCC(=O)OC[C@H]2O[C@H](O)[C@H](O)[C@@H](O)[C@@H]2O)cc1` it was 91.3% (inactive).
Turning to `Nc1c2c(nc3ccc(Cl)cc13)CC(c1ccc(O)cc1)CC2=O` (stereo not given), the growth was 25.3% (inactive).
In the case of `O=C(N/N=C\c1c(O)ccc2ccccc12)C1CC1`, the growth is 1.02% (active).
To `COc1ccc(-c2nc3ncccn3c2-c2nc3ccc(Br)cc3[nH]2)cc1` belongs 72.7% (inactive); to `O=C1c2cccc3cccc(c23)C(=O)N1CC#Cc1ccc2c3c(cccc13)C(=O)N(CCO)C2=O`, 87% (inactive); to `Cc1cc(N(CCNc2ccnc3cc(Cl)ccc23)Cc2ccco2)nc(Cl)n1`, -89.5% (active).
Turning to `CNC(=O)c1cc(Oc2ccc3nc(NC(=O)Nc4ccc(Cl)cc4)sc3c2)ccn1`, the growth is 48.8% (inactive).
To `O=C(O)/C(=C/c1ccc(O)cc1)c1ccccc1` belongs 103% (inactive); to `CCOC(=O)C1OC1(c1ccccc1)c1ccccc1` (stereo not given), 106% (inactive).
In the case of `Cc1cccc2c1NC(=O)[C@@]21[C@H](C(=O)c2ccccc2)[C@]2(C(=O)Nc3ccccc32)[C@H]2CCCN21` it was 2.54% [100 µM] (active).
`NC(=O)NCC1CCCCC1`: the growth was 109% (inactive).
`COc1ccc(/C=C/C(=O)c2ccc([N+](=O)[O-])cc2)cc1`: the growth is 113% (inactive).
In the case of `COc1ccc2c(c1)C/C(=C\c1cc(-c3cc(OC)c(OC)c(OC)c3)n[nH]1)C2=O` it was 93.6% (inactive); in that of `Clc1ccccc1-c1nc(Nc2nc3ccccc3s2)nc(C(Cl)(Cl)Cl)n1`, 4.03% (active).
For `COc1cccc(-c2nn(-c3ccccc3)cc2-c2ccnc(NCCCNS(=O)(=O)c3ccccc3)c2)c1`, the growth was 41.3% (inactive).
On to `NCCNc1nc(-c2ccccc2)nc2nc(-c3ccccc3)oc12`, for which the growth was 88.2% (inactive).
To `Clc1cc(Cl)cc(Nc2ccc3c(OCCCN4CCOCC4)cccc3n2)c1` belongs 64.8% (inactive); to `Cn1cc(-c2csc(-c3cn(CCN)c4ccccc34)n2)c2cccnc21`, 45.5% (inactive); to `COc1ccc2[nH]c(-c3ccc(Cl)cc3)cc(=O)c2c1`, 106% (inactive).
Regarding `CCCC1CCCCN1C(=O)OCC(C)C` (stereo not given), the growth is 112% (inactive).
Take `Cn1cnc2c1c(=O)n(CCC(=O)Nc1ccc(F)cc1)c(=O)n2C`: the growth was 115% (inactive).

Source of the values: PubChem BioAssay (NCI).
